The list is not random: actives were taken first. Their share in the collection is about 7.5%.
SMN2 splice up = qHTS Assay for Enhancers of SMN2 Splice Variant Expression; AID 1458, 2008; hit rate 2.8% among 210,000; HEK293 SMN2-luciferase splicing reporter, luminescence, 30-36 h; Potency, µM (titrated, usually from 46.1 µM), without a hit: at the highest dose activity change, positive = activation, usual class: activators; further: % of control where 0% means no effect; nearly all actives have a fitted effect of over 55% in size
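HEK293 cells carry an SMN2 […]–luciferase reporter in which exon 7 inclusion puts luciferase in frame. Cells were plated 10-12 h before compound addition, then incubated 30-36 h at 37C. ONE-Glo luminescence was read; sodium butyrate at 4.5 mM final served as control.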
ELG1 genotoxic = qHTS screen for small molecules that induce genotoxicity in human embryonic kidney (HEK293T) cells expressing luciferase-tagged ELG1. HEK293T ELG1-luciferase reporter, luminescence, 16 h. Potency, µM (series often up to 46 µM), for inactives: at the highest dose activity change, positive = activation, hits mostly activators. hit rate 1.3% among 330,000; further: % of control where 0% means no effect; nearly all actives have a fitted effect of over 60% in size
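HEK293T cells expressing luciferase-tagged ELG1 were exposed to compound or DMSO vehicle for 16 hr at 37 °C and 5% CO2. Luciferase activity was then measured with ONE-Glo after 30 min at room temperature.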
NPC1 promoter act = qHTS Assay for NPC1 Promoter Activators | Huh7 NPC1 promoter luciferase reporter, 24 h | Potency, µM (top dose mostly 9.22 µM), without a hit: at the top dose activation, actives largely listed as activators | hit rate 2.4% among 320,000 | AID 485313, 2010; further: % of control where 0% means no effect; nearly all actives have a fitted effect of over 60% in size
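NPC1 promoter–luciferase Huh7 cells; 24 h compound; luminescence.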
FLuc counter = qHTS profiling assay for firefly luciferase inhibitor/activator using purifed enzyme and Km concentrations of substrates (counterscreen for miR-21 project); hit rate 6.9% among 360,000; Potency, µM (series often up to 57.5 µM), without a hit: at the highest dose activity change, negative = inhibition, hits mostly inhibitors; Luciferin 4-monooxygenase (Photinus pyralis), P08659; purified FLuc, Km substrates, luminescence inhibition;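 further: plate controls were vehicle for no effect and reference inhibitor for full effect; nearly all actives have a fitted effect of over 55% in size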
Target sequence (P08659 whole entry, looked up): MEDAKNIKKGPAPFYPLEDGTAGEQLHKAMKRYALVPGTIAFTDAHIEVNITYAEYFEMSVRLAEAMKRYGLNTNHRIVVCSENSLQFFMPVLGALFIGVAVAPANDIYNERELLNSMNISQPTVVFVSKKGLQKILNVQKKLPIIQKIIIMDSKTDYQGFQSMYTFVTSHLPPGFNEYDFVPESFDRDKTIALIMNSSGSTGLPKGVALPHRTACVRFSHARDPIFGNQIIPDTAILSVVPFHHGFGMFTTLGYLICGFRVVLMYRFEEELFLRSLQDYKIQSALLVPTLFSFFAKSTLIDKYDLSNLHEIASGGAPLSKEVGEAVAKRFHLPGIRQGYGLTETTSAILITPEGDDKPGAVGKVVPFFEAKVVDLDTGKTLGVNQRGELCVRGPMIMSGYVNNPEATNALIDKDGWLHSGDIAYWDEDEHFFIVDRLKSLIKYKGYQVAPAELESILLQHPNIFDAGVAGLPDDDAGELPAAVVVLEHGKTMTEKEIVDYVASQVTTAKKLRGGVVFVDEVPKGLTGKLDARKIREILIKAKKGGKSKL
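Purified P. pyralis luciferase, 10 nM final, with Km-level 10 uM D-luciferin and 10 uM ATP in 50 mM Tris acetate pH 7.5, 10 mM Mg acetate, 0.01% Tween-20, 0.05% BSA; 6-point qHTS titration about 60 µM downward; luminescence read.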
Rab9 prom act = qHTS Assay for Rab9 Promoter Activators. hit rate 2.8% among 320,000. AID 485297, 2010. Potency, µM (highest dose often 9.22 µM), for the others: top-dose activation, negative = inhibition, hits mostly activators. Huh7 Rab9 promoter-luciferase reporter, luminescence, 24 h; further: % of control where 0% means no effect; nearly all actives have a fitted effect of over 60% in size
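Steps: seed 1500 Huh7 Rab9-luc cells per well, rest 2 h at 37 °C; add compound in DMSO; incubate 24 h; add luciferase reagent, 10 min ambient; read luminescence.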
Numbers without * were called inactive; ? = inconclusive; . = not tested or not shown; ! = not confirmed by another sample; [ ] = dose if it differs, or a comment. The call rests on the fitted dose curve; in most records, active means well fitted curve in the direction sought with a large enough effect; inconclusive means small, poorly fitted or top-dose-only effect, or another doubt; inactive means no such curve, though single readings can be large; an effect the other way counts as inactive or inconclusive. Potency means the concentration at half of the fitted maximal effect.

SMILES	SMN2 splice up	ELG1 genotoxic	NPC1 promoter act	FLuc counter	Rab9 prom act
CCc1ccc(NC(=O)CSc2ccccn2)cc1	28.9%	3.8%	16.3%	13.5µM*	?
COc1ccc(C(=O)CNc2ccccc2CO)cc1	?	?	9.6%	16.9µM*	-3.2%
N/C(=N\OC(=O)c1ccccc1Cl)c1ccc(Cl)cc1	15.8µM*	2.59µM*	19.8%	1.35µM*	?
O=C(N/N=C/c1cccc(Oc2ccccc2)c1)c1ccccc1F	.	?	-4.7%	16.9µM*	21.3%
COc1cccc(/C=C2/Oc3ccccc3N(CC(=O)NCC3CCCO3)C2=O)c1 (centres undefined)	.	-5.5%	-0.1%	9.53µM*	2.7%
COCCCNC(=O)c1ccc2nc(Cc3ccc(OC)cc3)oc2c1	.	20.6µM*	3.98µM*	16.9µM*!	2.24µM*
COc1ccccc1CN=C1NC(=O)C(CC(=O)Nc2ccc(C(C)=O)cc2)S1 (centres undefined)	.	2.1%	1.8%	3.1%	-5.1%
COc1ccc(Cc2nc3ccc(C(=O)N4CCCN(C=O)CC4)cc3o2)cc1	.	-3.5%	-0.3%	-8.6%	1.2%
COc1cccc(C=Nc2cccnc2)c1O	6.3%	-1.6%	2.1%	-0.2%	4.8%
O=C(c1ccccc1F)N1CCN(S(=O)(=O)c2ccc(S(=O)(=O)N3CCCCCC3)cc2)CC1	.	5.1%	-3.6%	-0.5%	-1.0%
O=C(COC(=O)c1ccc(Br)o1)NCC(=O)Nc1ccc(F)cc1	.	1.3%	0.6%	-1.6%	-2.7%
COc1ccccc1-c1nnc(NC(=O)CSc2nncn2C)s1	11.2µM*	5.7%	?	0.757µM*	?
C/C(=N\NC(=O)c1ccoc1C)c1ccc(Br)s1	.	?	-3.0%	-4.3%	4.0%
COc1cccc(NC(=O)CN(C)C(=O)CNC(=O)c2sc3ccccc3c2Cl)c1	.	13.3%	19.3%	4.78µM*	24.7%
Cc1sc(=NC(=O)c2ccco2)n(C)c1-c1ccccc1	2.24µM*	?	0.891µM*	0.953µM*	1.26µM*
COc1ccc(O)c(C(=O)c2cnn(-c3ccccc3)c2)c1	.	?	18.9%	?	?
CC(C)SCCCCOc1ccc2ccccc2c1	22.1%	2.7%	?	16.9µM*	?
COc1ccc(-c2coc3cc(O)ccc3c2=O)cc1OC	27.5%	?	?	19µM*	?
CN(C)S(=O)(=O)c1ccc(C(=O)Nc2ccc3ncccc3c2)cc1	.	?	22.4%	15.1µM*	21.8%
Fc1cc2[nH]c(=S)[nH]c2c(Br)c1N1CCSCC1	.	10.5%	11.1%	13.5µM*	10.2%
Cc1cc(NC(=O)CSc2nc3c(sc4ccccc43)c(=O)n2CCc2ccccc2)n[nH]1	26.6%	?	-0.2%	0.1%	-0.4%
COc1cc(OC)c(/C=N/n2c(C)nnc2C)c(OC)c1	4.5%	0.8%	0.6%	0.4%	0.7%
Nc1[nH]n2c(=O)cc(-c3ccccc3)nc2c1N=Nc1ccccc1	-90.9%	-5.4%	-10.9%	16.9µM*	-22.5%
CC(C)(C)c1ccc(-c2cc(C(=O)NNC(=O)Nc3ccccc3)c3ccccc3n2)cc1	14.1µM*	?	?	0.477µM*	20.9%
O=C(Nc1nnc(SCC(=O)N2CCOCC2)s1)c1ccccc1Cl	-7.1%	13.1%	?	8.49µM*	?
SMILES	SMN2 splice up	ELG1 genotoxic	NPC1 promoter act	FLuc counter	Rab9 prom act
O=C(NCC1(c2ccccc2)CCCC1)c1ccccc1	-14.1%	-1.4%	8.1%	-2.1%	-1.9%
CCOc1ccc(N/C(C)=C/C(=O)c2ccc3c(c2)OCCO3)cc1	.	?	3.16µM*	5.36µM*	2.24µM*
CCc1ccc(-c2cc(C)no2)cc1S(=O)(=O)N1CCN(c2cccc(Cl)c2)CC1	.	.	.	2.9%	.
O=C(Nc1ccc(-c2n[nH]c(=S)o2)cc1)c1ccccc1	.	7.6%	10.5%	8.49µM*	6.8%
NC(=O)C1CCN(c2nc(-c3cccc(Cl)c3)cs2)CC1	.	14.9%	24.7%	?	?
Cc1cccc2c1-c1sc(C(=O)N3CCCCC3)cc1CO2	.	?	3.55µM*	13.5µM*	3.98µM*
O=C(NC(=S)Nc1cccc([N+](=O)[O-])c1)c1ccccc1	.	13.5%	?	?	3.98µM*
CCc1ccc2oc(-c3cccc(NC(=O)c4cc5ccccc5o4)c3)nc2c1	?	.	.	2.39µM*	.
COc1ccc(-n2cnnc2SCCC#N)cc1	?	-1.3%	-5.2%	2.7%	12.9%
COc1ccc(-c2c(C)nc3c(-c4ccc(F)cc4)cnn3c2N)cc1	.	?	0.501µM*	0.849µM*	0.447µM*
O=C(NC(=S)Nc1ccc(NC(=O)c2ccccc2)cc1)c1ccc(F)cc1	.	9.6%	20.0%	1.0%	1.7%
S=c1[nH]nc(Nc2cccc3ccccc23)s1	.	1.9%	-2.1%	?	0.7%
Cc1nnc(C)n1/N=C/c1cccc([N+](=O)[O-])c1	1.7%	3.0%	-8.1%	-2.2%	-1.1%
O=C(Nc1ccc(Cl)cc1)Nc1ccccn1	.	?	2.82µM*	5.36µM*	2.24µM*
COc1ccc(Nc2nnc(-c3ccc(O)cc3)c3ccccc23)cc1	17.0%	?	-10.3%	23.9µM*	-3.9%
COc1ccc(N=Nc2c(N)n[nH]c2N)cc1	.	11.1%	29.3%	?	?
O=C(CSc1cn(CCNC(=O)c2ccccc2F)c2ccccc12)Nc1ccc2c(c1)OCCO2	-15.7%	.	.	13.5µM*	.
CS(=O)(=O)c1ccc2nc(NC(=O)c3ccc(Cl)cc3)sc2c1	.	-0.4%	3.1%	?	23.8%
Cc1ccc2nc(NC(=O)CNS(=O)(=O)c3ccc(Br)s3)sc2c1	-9.1%	0.7%	0.5%	?	3.2%
O=c1cc(CSc2nnc(Nc3ccccc3)s2)nc2sccn12	?	-13.2%	7.2%	-10.4%	-4.9%
Cc1cc(C)c2c(N)c(C(=O)Nc3ccc([N+](=O)[O-])cc3)sc2n1	.	?	0.501µM*	-3.3%	0.794µM*
CCCc1ccc2oc(C(=O)N(C)Cc3nccs3)c(C)c2c1	.	23.1µM*	?	15.1µM*	?
Cc1nn(-c2ccccc2)c2c1C(c1ccccc1)C(C#N)=C(N)O2 (centres undefined)	-7.2%	-0.6%	-1.9%	-1.1%	-0.7%
CCOc1cc(-c2nc3ccccc3s2)ccc1O	.	?	?	15.1µM*	14.9%
O=C(O)Cc1sc(N/N=C\c2ccncc2)nc1-c1ccccc1	.	-1.0%	-4.7%	15.1µM*	-5.0%

Screening results from PubChem.
